Results from PubChem BioAssay (Tox21).
Values joined by “and” are separate entries in the source; they are usually repeats but may differ in a detail not shown here. Identical values can stand only once. Inconclusive results are not listed. Active and inactive are the calls of the source. Unless noted, calls follow the shape of the dose curve; as a rule, active = well fitted cell-killing curve with a large enough effect in the repeat runs; inconclusive = weak or mixed curves; inactive = no such curve, though single readings can be large or run the other way. Positions of bridges follow the written chain, without caps; N, C: chain ends. Non-standard residues stand in square brackets, D forms with d. Residues, ends and D or L forms follow the SMILES beside them. *: point of attachment. Dab(CH2SO3H) = N[C@@H](CCNCS(=O)(=O)O)C(=O)O; X3 = CC[C@@H](C)CCCCC(=O)*; Dab = NCC[C@H](N)C(=O)O

System: not listed separately
Assay: qHTS assay for identifying genotoxic compounds that show differential cytotoxicity against isogenic chicken DT40 cell lines with known DNA damage response pathways - Rad54/Ku70 mutant cell line (AID 743015); also: nearly all actives have a fitted effect of over 60% in size
Conditions: DT40 Rad54/Ku70 mutant viability, CellTiter-Glo, 40 h; series mostly up to 66.8 µM; activity change, negative = cytotoxicity: at the top concentration
% is scaled to controls: 0 for no effect and ±100 for the full control effect; potency is read from the fitted curve at half-maximal effect.

| Compound | Potency | activity change, negative = cytotoxicity |
| --- | --- | --- |
| CC[C@@H](C)CCCCC(=O)N[C@@H](CCNCS(=O)(=O)O)C(=O)N[C@H](C(=O)N[C@@H](CCNCS(=O)(=O)O)C(=O)N[C@H]1CCNC(=O)[C@H]([C@@H](C)O)NC(=O)[C@H](CCNCS(=O)(=O)O)NC(=O)[C@H](CCNCS(=O)(=O)O)NC(=O)[C@H](CC(C)C)NC(=O)[C@@H](CC(C)C)NC(=O)[C@H](CCNCS(=O)(=O)O)NC1=O)[C@@H](C)O (X3-[Dab(CH2SO3H)]T[Dab(CH2SO3H)][Dab][Dab(CH2SO3H)][dL]L[Dab(CH2SO3H)][Dab(CH2SO3H)]T; lactam 4-C) | 18.8 µM (active) | – |
| CCC(NC(C)C)C(O)c1ccc(O)c(O)c1 (stereo not given) | – | -3.35% (inactive) |
| CCCCCCCCCC[N+](C)(CCCCCCCCCC)CCC[Si](OC)(OC)OC | 7.7 µM (active) | – |
| O=C1CCC(c2ccc(-n3ccnc3)cc2)=NN1 | – | 6.29% (inactive) |

System: not listed separately
Assay: qHTS assay to identify small molecule antagonists of the androgen receptor (AR) signaling pathway - cell viability counter screen (AID 743033; also: nearly all actives have a fitted effect of over 45% in size)
Conditions: AR-bla HEK293 viability, CellTiter-Glo luminescence, 16 h; series mostly up to 58.5 µM; activity change, negative = cytotoxicity: at the top concentration

| Compound | Potency | activity change, negative = cytotoxicity |
| --- | --- | --- |
| CC[C@H]1OC(=O)[C@H](C)C(=O)[C@H](C)[C@@H](O[C@@H]2O[C@H](C)C[C@H](N(C)C)[C@H]2O)[C@](C)(OC)C[C@@H](C)C(=O)[C@H](C)[C@H]2N(CCCCn3cnc(-c4cccnc4)c3)C(=O)O[C@]12C | inactive | – |
| CC(=O)OCC(=O)[C@@]1(O)CC[C@H]2[C@@H]3CCC4=CC(=O)CC[C@]4(C)C3=CC[C@@]21C | – | 2.02% (inactive) |
| CN1CCN(CCCN2c3ccccc3Sc3ccc(Cl)cc32)CC1 | 23.9 µM (active) | – |
| COc1c(Br)cc(Br)c(C)c1Br | – | -19.9% (inactive) |
| CC12CCC(C[N+](C)(CCC[N+](C)(C)C)C1)C2(C)C (stereo not given) | – | 1.05% (inactive) |
| O=C1c2c(O)cccc2[C@H]([C@@H]2O[C@H](CO)[C@@H](O)[C@H](O)[C@H]2O)c2cc(CO)cc(O)c21 | inactive | – |
| CCOc1ccc(S(=O)(=O)O)c2cccnc12 | – | 2.3% (inactive) |
| NC[C@H]1O[C@H](O[C@H]2[C@H](O)[C@@H](O[C@H]3O[C@H](CO)[C@@H](O)[C@H](N)[C@H]3O)[C@H](N)C[C@@H]2N)[C@H](N)C[C@@H]1O | – | -17.2% [at 27 µM] (inactive) |
| NCC[C@H](O)C(=O)N[C@@H]1C[C@H](N)[C@@H](O[C@H]2O[C@H](CN)CC[C@H]2N)[C@H](O)[C@H]1O[C@H]1O[C@H](CO)[C@@H](O)[C@H](N)[C@H]1O | – | 9.31% (inactive) |
| CC1(C)S[C@@H]2[C@H](NC(=O)[C@@H](NC(=O)N3CCNC3=O)c3ccccc3)C(=O)N2[C@H]1C(=O)O | – | 8.99% [at 27 µM] (inactive) |
| C=CC[N@@+]12CC[C@@]34c5ccccc5N5/C=C6/[C@H]7C[C@H]8[C@@]9(CC[N@@+]8(CC=C)C/C7=C/CO)c7ccccc7N(/C=C(/[C@@H](C[C@@H]31)/C(=C\CO)C2)[C@H]54)[C@@H]69 | – | 26.9% [at 27 µM] (inactive) |
| CC(C)Cc1ccc([C@H](C)C(=O)O)cc1 | – | -3.02% (inactive) |
| COc1cc2c(cc1OC)[C@@H](Cc1cc(OC)c(OC)c(OC)c1)[N+](C)(CCCOC(=O)CC/C=C/CCC(=O)OCCC[N+]1(C)CCc3cc(OC)c(OC)cc3[C@H]1Cc1cc(OC)c(OC)c(OC)c1)CC2 (stereo not given in full) | – | -9.04% (inactive) |
| FC(F)(F)C(F)(F)C(F)(F)C(F)(F)C(F)(F)F | – | 4.36% (inactive) |
| COc1ccc(/C=N/NC(=O)c2ccncc2)c(C(=O)O)c1OC | – | -1.24% (inactive) |
| Cc1cc(-c2ccc(N=Nc3ccc4c(S(=O)(=O)O)cc(S(=O)(=O)O)c(N)c4c3O)c(C)c2)ccc1N=Nc1ccc2c(S(=O)(=O)O)cc(S(=O)(=O)O)c(N)c2c1O | – | -19.2% (inactive) |
| CC[N+](CC)(CC)CCC(O)(c1ccccc1)C1CCCCC1 (stereo not given) | – | 11.1% [at 27 µM] (inactive) |
| CCN(CC)CCNC(=O)c1ccc(NS(C)(=O)=O)cc1 | – | -1.04% (inactive) |
| C=C1C(=C/C=C2\CCC[C@]3(C)[C@@H]([C@H](C)CCCC(C)C)CC[C@@H]23)C[C@@H](O)C[C@@H]1O | – | 4.51% (inactive) |
| CCC(NC(C)C)C(O)c1ccc(O)c(O)c1 (stereo not given) | – | 1.76% (inactive) |
| CCCCCCCCCC[N+](C)(CCCCCCCCCC)CCC[Si](OC)(OC)OC | 43.6 µM (active) | – |
| O=C1CCC(c2ccc(-n3ccnc3)cc2)=NN1 | – | 2.95% (inactive) |

Biological target: Androgen receptor (Homo sapiens) (UniProt P10275)
Assay: qHTS assay to identify small molecule antagonists of the androgen receptor (AR) signaling pathway (AID 743035; active = well fitted inhibition curve with a large enough effect in the signal ratio in the repeat runs, not every such curve was filed as active; the % refers to the signal ratio)
Conditions: HEK293 AR-UAS-bla, R1881-stimulated, beta-lactamase FRET, 16 h; series mostly up to 58.5 µM; activity change, negative = inhibition: at the top concentration
Procedure, shortened: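 R1881 agonist challenge of a HEK293 UAS-beta-lactamase AR reporter line in the presence of compound (16 h, 37C); signal taken as FRET fluorescence after 2 h with LiveBLAzer B/G substrate at room temperature.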

Androgen receptor (Homo sapiens), sequence (P10275 whole entry, looked up): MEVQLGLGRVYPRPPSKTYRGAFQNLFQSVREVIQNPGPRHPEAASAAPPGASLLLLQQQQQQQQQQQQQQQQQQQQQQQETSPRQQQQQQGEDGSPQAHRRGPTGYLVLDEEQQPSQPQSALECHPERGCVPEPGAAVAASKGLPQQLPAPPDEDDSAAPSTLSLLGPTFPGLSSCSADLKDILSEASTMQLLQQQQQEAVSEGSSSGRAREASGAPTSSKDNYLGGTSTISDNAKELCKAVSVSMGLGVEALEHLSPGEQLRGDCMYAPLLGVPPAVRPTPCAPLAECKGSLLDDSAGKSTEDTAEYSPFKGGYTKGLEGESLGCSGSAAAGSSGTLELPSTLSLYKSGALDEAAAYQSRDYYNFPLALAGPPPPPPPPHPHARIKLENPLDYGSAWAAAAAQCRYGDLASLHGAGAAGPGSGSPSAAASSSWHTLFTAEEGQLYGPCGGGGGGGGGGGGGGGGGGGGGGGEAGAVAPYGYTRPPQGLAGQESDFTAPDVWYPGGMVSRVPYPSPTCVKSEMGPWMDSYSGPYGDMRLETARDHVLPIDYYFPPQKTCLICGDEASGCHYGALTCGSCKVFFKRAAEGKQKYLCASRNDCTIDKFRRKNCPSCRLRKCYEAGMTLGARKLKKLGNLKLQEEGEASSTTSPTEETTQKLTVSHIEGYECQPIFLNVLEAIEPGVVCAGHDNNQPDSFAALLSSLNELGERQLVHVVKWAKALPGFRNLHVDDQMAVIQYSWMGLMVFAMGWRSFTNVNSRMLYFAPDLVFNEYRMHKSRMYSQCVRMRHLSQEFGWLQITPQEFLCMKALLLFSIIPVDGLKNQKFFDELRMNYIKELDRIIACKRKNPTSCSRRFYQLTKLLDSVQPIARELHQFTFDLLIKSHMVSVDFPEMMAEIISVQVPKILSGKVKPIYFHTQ

| Compound | activity change, negative = inhibition | Potency |
| --- | --- | --- |
| O=P(O)(O)OP(=O)(O)OP(=O)(O)O | 1.99% (inactive) | – |
| NC[C@@H]1CC[C@@H](N)[C@@H](O[C@H]2[C@H](O)[C@@H](O[C@H]3O[C@H](CO)[C@@H](O)[C@H](N)[C@H]3O)[C@H](N)C[C@@H]2N)O1 | 6.21% (inactive) | – |
| CC12CCC(C1)C(C)(C)C2=O (stereo not given) | -2.39% (inactive) | – |
| CC(C)c1ncc([N+](=O)[O-])n1C | 2.14% (inactive) | – |
| CC[C@H](C)C(=O)O[C@H]1CCC=C2C=C[C@H](C)[C@H](CC[C@@H]3C[C@@H](O)CC(=O)O3)[C@H]21 | – | 15.1 µM (active) |
| CN(C)CCc1c[nH]c2ccc(Cn3cncn3)cc12 | 13.5% (inactive) | – |
| C/C=C/C1=C(C(=O)O)N2C(=O)[C@@H](NC(=O)[C@H](N)c3ccc(O)cc3)[C@H]2SC1 | 0.856% (inactive) | – |
| O=C1C2CC3CC1CC(O)(C3)C2 | 11.4% (inactive) | – |
| COC(=O)C[C@](O)(CCCC(C)(C)O)C(=O)O[C@@H]1C(OC)=CC23CCCN2CCc2cc4c(cc2[C@H]13)OCO4 (stereo not given in full) | – | 75.6 nM (active) and 67.4 nM (active) |
